According to PubChem BioAssay AID588689 (Southern Research Specialized Biocontainment Screening …, 2011):
In all, about 340,000 compounds went through this assay and about 1,000 (0.29%) were called active. No stated cut-off is given here; in the data, inconclusive means inhibition above about 29% without an active follow-up result; inactive means below that. The list is a sample of the results. Potency and affinity values are given separately.

Target: Genome polyprotein (Dengue virus type 2 (strain 16681-PDK53)) (UniProt P29991)
Assay: flavivirus cap methylation enzyme inhibition – biochemical, confirmation dose response, primary screen (AID 588689)
Conditions: Dengue-2 NS5 methyltransferase capping enzyme assay, at 25 µM, stronger effect = higher value
[1] = measured here: pilot screen replicate inhibition

Compound	inhibition	inhibition [1]
COc1ccc(CN2C3CCCC2CC(NC(=O)Nc2ccccc2)C3)cc1 (centres undefined)	-8.9% (inactive)	
CCN(CC(=O)Nc1ccc2c(c1)OCCO2)S(=O)(=O)c1ccc(F)cc1	-12.2% (inactive)	
CCN(CC)S(=O)(=O)c1ccc(C(=O)NCCOC(=O)c2ccc(F)cc2F)cc1	8.01% (inactive)	
COc1ccccc1NS(=O)(=O)c1ccc2c(c1)OCCO2	-2.93% (inactive)	
Cc1ccc(S(=O)(=O)N2CCCCC2)cc1C(=O)NCc1ccc(S(N)(=O)=O)cc1	4.65% (inactive)	
COc1ccc(/C(O)=C2\C(=O)C(=O)N(CC3CCCO3)C2c2cc(OC)ccc2OC)cc1 (centres undefined)	-3.45% (inactive)	
O=C(NCCC1=CCCCC1)c1cnc2n(c1=O)CCS2	3.21% (inactive)	
COc1ccccc1C(=O)NC(=O)COC(=O)Cc1n[nH]c(=O)c2ccccc12	3.6% (inactive)	
COc1ccc(NS(=O)(=O)c2cc([N+](=O)[O-])ccc2N/N=C\c2c(C)[nH]c3ccccc23)cc1	-20.6% (inactive)	
COc1ccc(S(=O)(=O)NCc2ccccn2)cc1Br	2.64% (inactive)	3.33%
N#CC1=C(Nc2ccccc2Cl)SC(c2ccccc2O)NC1=O (centres undefined)	-11.1% (inactive)	
CSC1=C(C#N)C(=O)NC(c2ccc(Cl)cc2)S1 (centres undefined)	-3.83% (inactive)	
Cc1c([N+](=O)[O-])cc(N2C(=O)C=CC2=O)cc1[N+](=O)[O-]	8.16% (inactive)	
Cc1cc(N2C(=O)C=CC2=O)c([N+](=O)[O-])cc1C	-13.6% (inactive)	
COc1ccc(-c2ccc(NS(=O)(=O)c3ccc([N+](=O)[O-])cc3)cc2)nn1	5.43% (inactive)	
COc1ccc(-n2nc(C(=O)NCC(=O)NCC3CCCO3)c3ccccc3c2=O)cc1 (centres undefined)	-4.8% (inactive)	-2.44%
Cc1ccc(C2(C(F)(F)F)NC(=O)N3N=C4CCCCCN4C3=C2C#N)cc1 (centres undefined)	7.4% (inactive)	
Cc1ccc(/C=C2\SC(=S)N(CCCC(=O)Nc3ccccc3C(=O)O)C2=O)cc1	15.4% (inactive)	
COc1ccc(/C=C2/SC(=S)N(CCCC(=O)Nc3ccccc3C(=O)O)C2=O)cc1	12.5% (inactive)	

Compound	inhibition	inhibition [1]
COc1ccc(/C=C2\SC(=S)N(CCC(=O)Nc3ccccc3C(=O)O)C2=O)cc1	-2.62% (inactive)	
CCOc1ccc(/C=C2/SC(=S)N(CCC(=O)Nc3ccc(C(=O)O)cc3)C2=O)cc1	-7.39% (inactive)	
CCc1ccc(/C=C2\SC(=S)N(CCCC(=O)Nc3ccc(C(=O)O)cc3)C2=O)cc1	17.8% (inactive)	
COc1ccc(/C=C2\SC(=S)N(CCCC(=O)Nc3ccccc3C(=O)O)C2=O)cc1OC	-34.8% (inactive)	
COc1ccc(CNC(=O)COC(=O)C(CCSC)NC(=O)c2ccco2)cc1OC (centres undefined)	0% (inactive)	
O=C(c1cc(C2CC2)nn1-c1ccccc1)N1CCN(Cc2ccccc2F)CC1	-3.6% (inactive)	
Cc1cc(C(=O)COC(=O)c2n[nH]c(=O)c3ccccc23)c(C)n1C(C)C	-4.04% (inactive)	
CCOc1ccc(N(CC(=O)NC2CCCCC2C)S(=O)(=O)c2c(C)noc2C)cc1 (centres undefined)	-4.39% (inactive)	
O=C1C(=NO)CCCc2ccccc21	-3.23% (inactive)	
O=C1/C(=N\O)Cc2ccccc21	-5.15% (inactive)	
O=C(O)CC1SC(N/N=C/c2ccc(Br)cc2)NC1=O (centres undefined)	3.06% (inactive)	
COc1ccc(OC)c(S(=O)(=O)N(C)CC(=O)N2CCCCC2)c1	-7.78% (inactive)	
CC(C)C1C(=O)N(Cc2cn(CCC3OCCO3)nn2)CCS(=O)(=O)N1Cc1ccc(-c2ccc(Cl)c(Cl)c2)cc1 (centres undefined)	-2.32% (inactive)	
Oc1c(Br)cc(Br)cc1/C=N/n1c(-c2ccccc2)n[nH]c1=S	-12.7% (inactive)	
CN=c1scc(C)n1/N=C/c1cc(Br)c(O)c(Br)c1	-1.49% (inactive)	
Cc1c(Br)c(O)c(Br)c(O)c1/C=N/n1c(-c2ccccc2)n[nH]c1=S	21.5% (inactive)	
Oc1ccc(/C=N/n2c(-c3ccccc3)n[nH]c2=S)cc1Br	13.5% (inactive)	
COc1ccccc1N1C(=O)CC(N2CCN(c3ccc(F)cc3)CC2)C1=O (centres undefined)	-6.31% (inactive)	
O=C(CN(Cc1ccccc1Cl)C(=O)c1csnn1)NCc1ccc2c(c1)OCO2	-1.47% (inactive)	

Compound	inhibition	inhibition [1]
Cc1ccc(-c2cn3nc(C)c(C)nc3n2)cc1	-9.37% (inactive)	
Cc1nc2nc(-c3ccccc3)cn2nc1C	-1.38% (inactive)	
COc1ccc(C(=O)N(CC(=O)NC(C)(C)C)c2ccc3c(c2)OCCO3)cc1OC	-3.24% (inactive)	
Cn1c(-c2ccccc2)cc(=NNS(C)(=O)=O)c2cc(S(=O)(=O)O)ccc21	7.43% (inactive)	
Oc1ccc2ccccc2c1CN1CCCCC1	-0.78% (inactive)	
Oc1ccc(CN2CCCCC2)nc1-c1ccccc1	-3.27% (inactive)	
c1ccc(-c2ccc(-c3csnn3)cc2)cc1	0.69% (inactive)	
CCOc1ccc(S(=O)(=O)Nc2ccccc2SC)cc1	6.41% (inactive)	
COc1ccc(S(=O)(=O)c2c(C)c(NS(=O)(=O)c3ccccc3)cc(C)c2O)cc1	-5.22% (inactive)	
COc1ccc(S(=O)(=O)Nc2ccc(O)c3ccccc23)cc1	70.6% (inactive)	
CCOC(=O)c1ccccc1NS(=O)(=O)c1ccc(OCC)cc1	-6.45% (inactive)	
CC1(c2ccc(Cl)cc2)NC(=O)N(CC(=O)NCCC2=CCCCC2)C1=O (centres undefined)	-2.9% (inactive)	
COc1ccc(-n2c(=S)[nH]c3cc(C(=O)Nc4cc(C(N)=O)ccc4OC)ccc3c2=O)c(OC)c1	-13.4% (inactive)	
COc1cc(N)c(Cl)cc1C(=O)OCC(=O)NC1CCCC1	-6.23% (inactive)	
CC(C)c1ccc(NC2CCCN(C(=O)CN3CCCC3=O)C2)cc1 (centres undefined)	-7.87% (inactive)	
C=CCNC(=S)NNC(=O)c1csc(C)c1CC	2.43% (inactive)	
CCOc1ccc(NC(=O)CN(C)C(=O)C2=COCCO2)cc1OCC	-3.6% (inactive)	
CC(=O)c1ccc(Sc2ccccc2)c([N+](=O)[O-])c1	3.06% (inactive)	
Nc1ccccc1Sc1ccc(C(=O)c2ccccc2C(=O)O)cc1[N+](=O)[O-]	17.6% (inactive)	
